Assay outcomes as filed in PubChem BioAssay.
S2 tox – cell viability loss in ATXN counter-screen. S2 cells (HEK-293 line with an ATXN2-luciferase reporter) viability, CellTiter-Fluor protease fluorescence, 24 h. Potency, µM (doses to about 56.7 µM), usual class: cytotoxic. 400,000 tested, 0.49% active; further: nearly all actives have a fitted effect of over 40% in size
HepG2 viability – kills HepG2 cells in TGF-b inhibitor counter-screen | AID 588856 | Potency, µM (top dose mostly 46.1 µM), most hits filed as cytotoxic | 410,000 tested, 0.76% active | HepG2 CAGA-GFP viability, ATP luminescence, 18 h
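HepG2 CAGA-GFP cells (1000/well, DMEM with 1% FBS) received compound, then TGF-beta at 500 pg/mL final, and were incubated 18 hours at 37 degrees C. Viability was read by CellTiter-Glo luminescence. Media-only wells were set as complete cell-killing and DMSO as no toxicity.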
ATXN2 expr inh – ATXN2 expression inhibition; HEK-293 ATXN2-luciferase reporter, luminescence, 24 h; Potency, µM (doses to about 57 µM), most hits filed as inhibitors; 360,000 tested, 0.72% active; further: nearly all actives have a fitted effect of over 55% in size
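ATXN2-luciferase reporter cells (luciferase flanked by upstream and downstream ATXN2 gene portions) were treated 24 h at 37 °C with compounds at up to 57 uM. SteadyGlo luminescence gave expression; GF-AFC fluorescence gave viability.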
TGFb inhibitor – inhibitors of TGF-b signaling. HepG2 CAGA-GFP TGF-b/SMAD3 reporter, GFP fluorescence, 18 h; TGF-beta stimulated, 500 pg/mL final. Potency, µM (titrated, usually from 46.1 µM), actives largely listed as inhibitors. 410,000 tested, 1.2% active. AID 588855; further: nearly all actives have a fitted effect of over 65% in size
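HEPG2 CAGA-GFP reporter cells (1000/well, DMEM with 1% FBS) received compounds, then recombinant TGF-beta at 500 pg/mL final for 18 hours at 37 degrees C. Per-cell GFP summed per well was normalised to unstimulated and stimulated DMSO controls before curve fitting.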
GLP-1R agonist – activates the human GLP-1 receptor; P43220; Potency, µM (highest dose often 45.6 µM), actives largely listed as activators; HEK293 GLP-1R CRE-luciferase, luminescence, 4-6 h; cells express a hypersensitive GLP-1R form; 380,000 tested, 0.007% active
Target sequence (P43220 whole entry, looked up): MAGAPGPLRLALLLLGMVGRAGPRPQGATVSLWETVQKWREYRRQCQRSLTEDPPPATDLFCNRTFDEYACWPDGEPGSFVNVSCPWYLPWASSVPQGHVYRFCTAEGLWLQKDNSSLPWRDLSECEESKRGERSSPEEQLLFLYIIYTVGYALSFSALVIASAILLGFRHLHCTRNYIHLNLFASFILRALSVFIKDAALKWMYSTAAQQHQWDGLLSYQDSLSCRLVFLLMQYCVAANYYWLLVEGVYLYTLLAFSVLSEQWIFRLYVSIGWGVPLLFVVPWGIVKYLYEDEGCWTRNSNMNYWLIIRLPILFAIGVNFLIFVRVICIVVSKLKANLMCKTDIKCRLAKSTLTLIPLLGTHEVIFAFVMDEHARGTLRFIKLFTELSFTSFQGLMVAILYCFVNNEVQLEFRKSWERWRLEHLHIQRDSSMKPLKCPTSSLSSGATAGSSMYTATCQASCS
GLP1R inv ag – inverse agonists of human GLP-1 receptor; HEK293 GLP-1R CRE-luciferase, luminescence, 24 h; GLP-1R form is constitutively active; Potency, µM (titrated, usually from 38.3 µM), usual class: inhibitors; 410,000 tested, 1.6% active; AID 624417; further: nearly all actives have a fitted effect of over 55% in size
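Using stably transfected HEK293 (constitutively active GLP-1R, cAMP-luciferase reporter), compounds were incubated 24 hr and luciferase measured by luminescence.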
Of the large screens only hits and unclear results are named; the others gave an inactive call. A selection: hits, their analogues and other compounds. The true share with any hit is near 3.7%. The call rests on the fitted dose curve; in most records, active means well fitted curve in the direction sought with a large enough effect; inconclusive means small, poorly fitted or top-dose-only effect, or another doubt; inactive means no such curve, though single readings can be large; an effect the other way counts as inactive or inconclusive.

C/C1=C2N=C(/C=C3N=C(/C(C)=C4\[N-][C@@H]([C@H](CC(N)=O)[C@]4(C)CCC(=O)NC[C@@H](C)OP(=O)([O-])O[C@@H]4[C@@H](O)[C@H](n5cnc6cc(C)c(C)cc65)O[C@@H]4CO)[C@@]4(C)N=C1[C@H](CCC(N)=O)[C@@]4(C)CC(N)=O)[C@H](CCC(N)=O)C\3(C)C)[C@@H](CCC(N)=O)[C@@]/2(C)CC(N)=O.[CH3-].[Co+3]	none (no result: S2 tox, HepG2 viability, ATXN2 expr inh, TGFb inhibitor, GLP1R inv ag)
Cc1cccc(NC(=O)c2ccc([N+](=O)[O-])s2)n1	TGFb inhibitor 14.1µM (no result: ATXN2 expr inh)
CCOC(=O)c1c(-c2ccc(OC)cc2)csc1/N=C/C1C(=O)CCCC1=O	HepG2 viability 15.8µM, GLP1R inv ag inconclusive
N#Cc1cc(Oc2cccc3cccnc23)c(-n2nnc3ccccc32)cc1C#N	ATXN2 expr inh inconclusive, TGFb inhibitor 6.31µM, GLP1R inv ag inconclusive
c1ccc(CCNc2ccnc3cc4ccccc4cc23)cc1	HepG2 viability 11.2µM, ATXN2 expr inh inconclusive, TGFb inhibitor inconclusive, GLP1R inv ag inconclusive (no result: S2 tox)
Cc1ccc2[nH]c(C(=O)O)c(NC(=O)CN3CCN(c4cccc(C)c4C)CC3)c2c1	TGFb inhibitor inconclusive, GLP1R inv ag 10µM
Cc1ccc(NS(=O)(=O)c2cc(NC(=O)C(C)Oc3ccccc3)ccc2C)c(C)c1 (stereo not given)	S2 tox inconclusive, TGFb inhibitor inconclusive, GLP1R inv ag 10µM
Cc1c(CCOC(=O)C2C3CC4CC(C3)CC2C4)sc[n+]1CC(=O)c1ccc(Br)cc1 (stereo not given)	TGFb inhibitor inconclusive, GLP1R inv ag 11µM (no result: S2 tox)
Cc1[nH]c2ccccc2c1C(=O)C(C)Sc1nc2ccccc2c(=O)n1Cc1cccnc1 (stereo not given)	none (no result: S2 tox, ATXN2 expr inh, GLP-1R agonist, GLP1R inv ag)
COc1c(OC)c(O)c2c(=O)c(O)c(-c3ccccc3)oc2c1OC	GLP1R inv ag inconclusive
COc1cc(C(=O)NC(=S)Nc2ccccc2N2CCCC2)cc(OC)c1OC	none
CC(=O)C[C@H]1c2cc(C(F)(F)F)ccc2S(=O)(=O)N1C1CCCCC1	TGFb inhibitor 11.2µM, GLP1R inv ag inconclusive
CCc1ccc(-n2c(SCc3ccccc3F)nc3[nH]ncc3c2=O)cc1	S2 tox 20µM, ATXN2 expr inh inconclusive, TGFb inhibitor inconclusive, GLP1R inv ag inconclusive
FC(F)(F)c1ccccc1Cc1c(-c2ccc(Cl)cc2)nc2ccc(Cl)cn12	TGFb inhibitor inconclusive, GLP1R inv ag inconclusive
Cc1c(CCOC(=O)c2ccc(Cl)cc2Cl)sc[n+]1CC(=O)c1ccc(Br)cc1	HepG2 viability 14µM, TGFb inhibitor inconclusive, GLP1R inv ag 10µM (no result: ATXN2 expr inh)
CNC(=S)N/N=C/c1c2ccccc2c(Cl)c2ccccc12	GLP1R inv ag 7.94µM (no result: S2 tox)
c1ccc2c(CCNc3ccc(Nc4ccncc4)cc3)c[nH]c2c1	ATXN2 expr inh 15µM (no result: S2 tox, HepG2 viability, TGFb inhibitor, GLP-1R agonist, GLP1R inv ag)
O=C(CCNS(=O)(=O)c1ccccc1)NCCCSc1ccccc1	none
CCNCCC(CCC(C)C)c1ccc2c(c1)OCO2 (stereo not given)	GLP1R inv ag inconclusive
COC(=O)[C@@H]1CCCN1Cc1ccc2c(c1)CN(Cc1cccn1-c1ccccn1)CCO2	none (no result: HepG2 viability, ATXN2 expr inh, TGFb inhibitor, GLP-1R agonist, GLP1R inv ag)
O=C(Nc1ccccc1)c1ccc(Br)c(S(=O)(=O)N2CCCCC2)c1	TGFb inhibitor 6.3µM, GLP1R inv ag inconclusive (no result: S2 tox, ATXN2 expr inh, GLP-1R agonist)
CSc1ccccc1OCc1cc(C(=O)N2CCCC(C)C2)no1 (stereo not given)	GLP1R inv ag inconclusive
O=C(Nc1ccccc1)N1N=C(c2cccs2)CC1c1cccs1 (stereo not given)	GLP1R inv ag inconclusive
COc1ccc(CNC(=O)c2c(N)n(CCCN3CCOCC3)c3nc4ccccc4nc23)cc1	ATXN2 expr inh inconclusive, TGFb inhibitor 11.2µM, GLP1R inv ag inconclusive
Cc1cc(NCCCN)nc(-c2ccccc2O)n1	TGFb inhibitor inconclusive, GLP1R inv ag 10µM
COc1ccc(NC2=Nc3ccccc3N3C2=Nc2c(c(C)nn2-c2ccc(C)cc2)C3c2cccnc2)cc1 (stereo not given)	none
